In PubChem BioAssay (NCATS):
Records with an inconclusive call do not appear. Activity calls are given as the source filed them. Calls follow the shape of the dose curve; as a rule, active = well fitted cell-killing curve with a large enough effect; inconclusive = small, poorly fitted or top-dose-only effect, or effect the other way; inactive = flat fitted curve, though single readings scatter.

Tests used:
Experiment in all cases: Primary qHTS to identify gynecologic anti-cancer compounds using libraries of approved drugs and bioactive compounds (AID 1345084); also: nearly all actives have a fitted effect of over 55% in size
[1] = tested on: Hek293T; conditions: Gynecologic cancer cell panel viability, ATPlite luminescence, 48 h, control line for the selectivity index; series mostly up to 57.5 µM
In short: (§1)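 ATP-based viability (ATPlite), 1,000 cells/well, 16 h pre-incubation, 48 h compound at 37 C, 5% CO2, 15 min RT before read.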

[2] = tested on: JEG-3; conditions: Gynecologic cancer cell panel viability, ATPlite luminescence, 48 h; series mostly up to 57.5 µM
In short: as §1

[3] = tested on: OV90; conditions: Gynecologic cancer cell panel viability, ATPlite luminescence, 48 h; series mostly up to 57.5 µM
In short: as §1

[4] = tested on: PA-1; conditions: Gynecologic cancer cell panel viability, ATPlite luminescence, 48 h; series mostly up to 57.5 µM
In short: as §1

[5] = tested on: SKOV3; conditions: Gynecologic cancer cell panel viability, ATPlite luminescence, 48 h; series mostly up to 57.5 µM
In short: as §1

[6] = tested on: Tov-21-G; conditions: Gynecologic cancer cell panel viability, ATPlite luminescence, 48 h; series mostly up to 57.5 µM
In short: as §1

[7] = tested on: Tov112D; conditions: Gynecologic cancer cell panel viability, ATPlite luminescence, 48 h; series mostly up to 57.5 µM
In short: as §1
% is scaled to controls: 0 for no effect and ±100 for the full control effect.

CC(CCc1ccc(O)cc1)O[C@@H]1O[C@H](CO[C@H]2OC[C@](O)(CO)[C@H]2O)[C@@H](O)[C@H](O)[C@H]1O (stereo partly drawn)
inactive: Potency [1] | Potency [2] | Potency [3] | Potency [4] | Potency [5] | Potency [6] | Potency [7]

CN1C(=O)c2ccccc2NC(=O)C1Cc1ccccc1 (stereo not drawn)
inactive: Potency [1] | Potency [2] | Potency [3] | Potency [4] | Potency [5] | Potency [6] | Potency [7]

CN1C(=O)N(c2ccc(C#N)c(C(F)(F)F)c2)C(=O)[C@]1(CO)c1ccccc1
inactive: Potency [1] | Potency [2] | Potency [3] | Potency [4] | Potency [5] | Potency [6] | Potency [7]

CC(C)(O)[C@H]1O[C@H]2CC[C@@]3(C)[C@@](O)(CC[C@H]4Cc5c([nH]c6ccccc56)[C@@]43C)C2=CC1=O
inactive: Potency [1] | Potency [2] | Potency [3] | Potency [4] | Potency [5] | Potency [6] | Potency [7]

CC1C/C=C/C(O)C(O)CC/C=C/c2cc(O)cc(O)c2C(=O)O1 (stereo not drawn)
inactive: Potency [1] | Potency [2] | Potency [3] | Potency [4] | Potency [5] | Potency [6] | Potency [7]

COC1CC(OC2CCC3(C)C(=CCC4C3CCC3(C)C(C(C)OC5OC(COC6OC(CO)C(O)C(O)C6O)C(O)C(O)C5O)CCC43O)C2)OC(C)C1OC1OC(C)C(O)C(OC)C1O (stereo not drawn)
inactive: activity change, negative = cytotoxicity [1] 5.95% [at 11.6 µM] | activity change, negative = cytotoxicity [2] -7.91% [at 11.6 µM] | activity change, negative = cytotoxicity [3] 0.938% [at 11.6 µM] | activity change, negative = cytotoxicity [4] 2.38% [at 11.6 µM] | activity change, negative = cytotoxicity [5] 25.2% [at 11.6 µM] | activity change, negative = cytotoxicity [6] 6.16% [at 11.6 µM] | activity change, negative = cytotoxicity [7] -0.166% [at 11.6 µM]

CCC(C)(OC(C)=O)C(=O)O[C@H]1[C@H](OC(C)=O)C[C@@H]2[C@@](C)([C@@H]3C[C@H]4C=CO[C@H]4O3)[C@H](C)C[C@H](OC(C)=O)[C@@]2(COC(C)=O)[C@@]12CO2 (stereo partly drawn)
inactive: Potency [1] | Potency [2] | Potency [3] | Potency [4] | Potency [5] | Potency [6] | Potency [7]

C=CC(C)(C)c1[nH]c2cccc3c2c1C[C@@H]1[C@@H]3[C@@H](OC(C)=O)[C@H](C)CN1C
inactive: Potency [1] | Potency [2] | Potency [3] | Potency [4] | Potency [5] | Potency [6] | Potency [7]

COC(=O)C12C(=O)C(C)(O)C(=O)C1(C)C(C)=CC1C34CCC(OC3=O)C(C)(CO)C4CCC12C (stereo not drawn)
inactive: Potency [1] | Potency [2] | Potency [3] | Potency [4] | Potency [5] | Potency [6] | Potency [7]

CCc1c(C(=O)C(N)=O)c2c(OCC(=O)OC)cccc2n1Cc1ccccc1
inactive: Potency [1] | Potency [2] | Potency [3] | Potency [4] | Potency [5] | Potency [6] | Potency [7]

CC1=C2C[C@H]3[C@@H](CC=C4C[C@@H](O)CC[C@@]43C)[C@@H]2CC[C@]12O[C@@H]1C[C@H](C)CN[C@H]1[C@H]2C
inactive: Potency [1] | Potency [2] | Potency [3] | Potency [4] | Potency [5] | Potency [6] | Potency [7]

CC1=CC2/C=C(\C)CCC(O)C3OC(C)(C)OC3CC(=O)OC23C(=O)NC(CC(C)C)C3C1C (stereo not drawn)
inactive: Potency [1] | Potency [2] | Potency [3] | Potency [4] | Potency [5] | Potency [6] | Potency [7]

Cn1ncnc1COc1nn2c(-c3c(F)cccc3F)nnc2cc1C1CCC1
inactive: Potency [1] | Potency [2] | Potency [3] | Potency [4] | Potency [5] | Potency [6] | Potency [7]

C[C@]12CC[C@H]3[C@@H]([C@H](O)CC4=CC(=O)CC[C@@]43C)[C@@H]1CC[C@@H]2O
inactive: Potency [1] | Potency [2] | Potency [3] | Potency [4] | Potency [5] | Potency [6] | Potency [7]

CC(=O)OC1CC(O)C(C)(C)C2CC(OC(C)=O)C3(C)C(CCC4(C)C(c5ccoc5)C(=O)C5OC543)C12C (stereo not drawn)
inactive: Potency [1] | Potency [2] | Potency [3] | Potency [4] | Potency [5] | Potency [6] | Potency [7]

COC(=O)C1(C)CCC(O)C2(C)c3c(O)cc(C(C)C)cc3C(O)C(OC(C)=O)C12 (stereo not drawn)
inactive: Potency [1] | Potency [2] | Potency [3] | Potency [4] | Potency [5] | Potency [6] | Potency [7]

Cc1cn(C[C@H](N)C(=O)O)c(=O)n(Cc2cc(-c3ccccc3)sc2C(=O)O)c1=O
inactive: Potency [1] | Potency [2] | Potency [3] | Potency [4] | Potency [5] | Potency [6] | Potency [7]

C/C=C(\C)C(=O)O[C@H]1[C@H](OC(C)=O)[C@]2(CO)[C@H](O)[C@H](O)[C@]3(C)C(=CCC4[C@@]5(C)CC[C@H](O[C@@H]6O[C@H](C(=O)O)[C@@H](O)[C@H](O[C@@H]7OC[C@H](O)[C@H](O[C@@H]8OC[C@H](O)[C@H](O)[C@H]8O)[C@H]7O)[C@H]6O[C@@H]6O[C@H](CO)[C@@H](O)[C@H](O)[C@H]6O)C(C)(C)C5CC[C@]43C)[C@@H]2CC1(C)C (stereo partly drawn)
inactive: activity change, negative = cytotoxicity [1] -2.46% [at 6.55 µM] | activity change, negative = cytotoxicity [2] -2.67% [at 6.55 µM] | activity change, negative = cytotoxicity [3] -10.1% [at 6.55 µM] | activity change, negative = cytotoxicity [4] -1.59% [at 6.55 µM] | activity change, negative = cytotoxicity [5] 6.49% [at 6.55 µM] | activity change, negative = cytotoxicity [6] 19.4% [at 6.55 µM] | activity change, negative = cytotoxicity [7] 8.32% [at 6.55 µM]

CC(=O)O[C@H]1C[C@@H](OC(C)=O)C(C)(C)C2C[C@@H](O)[C@]3(C)C(CC[C@@]4(C)[C@H](C5=CC(=O)OC5O)C[C@H]5O[C@]543)[C@]21C (stereo partly drawn)
inactive: Potency [1] | Potency [2] | Potency [3] | Potency [4] | Potency [5] | Potency [6] | Potency [7]
